# Results taken from PubChem BioAssay AID493232 (The Scripps Research Institute Molecular Screening Center, 2011).
# In all, about 1,800 compounds went through this assay and about 860 (48%) were called active. So high a share suggests a set chosen from earlier hits. Not all results are given here. A number with no mark means an inactive call. Cut-off read from the data, not from the text of the source: active = inhibition above about 17%; inactive = the rest.
# Experiment: CHO-K1 parental line HTRF response – cell-based, counter-screen for OX1R antagonist project (AID 493232);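 note: 0% = agonist challenge with vehicle and 100% = vehicle alone without agonist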
# Details: parental CHO-K1 cells, HTRF counterscreen; at 6.6 µM; active compounds read high
row,SMILES,inhibition
1,CCn1c(SCC(=O)c2ccc3ccccc3c2)nnc1-c1cccs1,7.75%
2,CN(C(=O)CSc1nnc(-c2n[nH]c3ccccc23)o1)c1ccccc1,-4.39%
3,O=C(c1ccncc1)c1ccc([N+](=O)[O-])cc1,68.8% (active)
4,Cc1ccccc1S(=O)(=O)N1[C@@H](c2cccc(Cl)c2)C(C(=O)O)=CC[C@H]1c1ccc(Cl)cc1,12.8%
5,CCC(=O)N(C)C(c1ccccc1Cl)c1nnnn1-c1c(C)cccc1C (stereo unspecified),0.65%
6,O=C(N/N=C/c1sc(N2CCCCC2)nc1-c1cccs1)c1cccnc1,6.55%
7,C/C(N)=C(/C#N)C(=O)COC(=O)c1cc(-c2ccc(C)cc2)nc2ccccc12,6.3%
8,Cn1c(N)c(C(=O)COC(=O)c2ccc3ccccc3c2)c(=O)n(C)c1=O,9.11%
9,COCCCNC(=S)NC(=O)c1ccc([N+](=O)[O-])cc1,29.9% (active)
10,Cn1cnnc1Sc1ccc(S(C)(=O)=O)cc1[N+](=O)[O-],50.5% (active)
11,Nc1[nH][nH]c(=O)c1N=Nc1ccc2c(c1)OCO2,52.9% (active)
12,COC(=O)CNC(=O)c1ccc2c(c1)S(=O)(=O)c1ccccc1C2=O,70.6% (active)
13,CN1CCN(/N=C/c2ccc(-c3ccc([N+](=O)[O-])cc3)o2)CC1,34% (active)
14,COc1cccc(N=c2oc3c(C)ncc(CO)c3cc2C(N)=O)c1,51.5% (active)
15,Cc1ccc(Nc2nc(CSc3nnnn3-c3ccccc3)cc(=O)[nH]2)cc1,1.23%
16,COc1ccc2[nH]c(=O)c(CNc3ccc(C)c(C)c3)cc2c1,33.7% (active)
17,COc1cccc(/C=N/Nc2cc(C)nc(-c3ccccc3O)n2)c1O,15.3%
18,COc1cc(OC)c(NC(=O)c2ccc(Br)o2)cc1Cl,8.45%
19,O=C(OC1CCOC1=O)c1ccc(-c2nc3ccccc3s2)s1 (stereo unspecified),28.1% (active)
20,CCOc1cc(/C=C(\C#N)c2nc(-c3cccs3)c(NC(C)=O)s2)ccc1O,2.21%
21,CC(=O)Oc1ccc(C(C)=O)c2c1OCCO2,0.1%
22,CCn1c(C)nc2c1C(=O)c1ccccc1C2=O,97.1% (active)

row,SMILES,inhibition
1,Cc1ccc([C@@H]2CC=C(C(=O)O)[C@H](c3cccc(Cl)c3)N2S(=O)(=O)c2ccc(C)cc2)cc1,4.59%
2,Cc1ccc2c(c1)nnc1nnc(SCC(=O)O)n12,113% (active)
3,O=C(Nc1nnc(-c2ccccc2)o1)c1cc(-c2cccs2)nc2ccccc12,-1.4%
4,CCOc1ccc(/C=C/C(=O)OCC(=O)c2ccccc2OC)cc1OC,7.57%
5,CC(C)(C)NC(=O)Cn1cnc2cc([N+](=O)[O-])ccc2c1=O,73.7% (active)
6,COc1ccc(N2CC(C(=O)NCCN3C(=O)S/C(=C\c4cccnc4)C3=O)CC2=O)c(OC)c1 (stereo unspecified),56.9% (active)
7,Cc1oc2c(c1C(=O)N1CCOCC1)C(=O)c1ccccc1C2=O,104% (active)
8,O=C(O)CCC(=O)Nc1nc2ccc([N+](=O)[O-])cc2s1,47.7% (active)
9,Cc1cccc(NC(=O)Nc2cccc(Oc3c(F)c(F)c(F)c(F)c3F)c2)c1,14.7%
10,CC(NC(=O)c1cccc2ccccc12)c1ccc2c(c1)CCCC2 (stereo unspecified),9.37%
11,Nc1nc(COC(=O)CCC(=O)c2ccc(Cl)cc2)nc(Nc2ccccc2)n1,-0.94%
12,O=C(Nc1ccccc1Cl)/C(Cl)=C(\Cl)S(=O)c1ccccc1 (stereo unspecified),-27.6%
13,O=C(NC(Cc1c[nH]c2ccccc12)C(=O)N/N=C/c1ccc(Br)cc1)c1cccs1 (stereo unspecified),3.77%
14,COc1cccc(/C=C/c2ccc3ccccc3n2)c1OC(C)=O,11.5%
15,S=c1[nH]nc(-c2cc(-c3ccccc3)n[nH]2)n1/N=C/c1c2ccccc2cc2ccccc12,6.53%
16,Cc1cc(=O)oc(C)c1C(=O)NCCN(C)Cc1ccccc1,4.29%
17,CC(=O)N/N=C/c1cc2c(cc1[N+](=O)[O-])OCO2,60.3% (active)
18,Cc1c(/C=N\NC(=O)c2cc3ccccc3o2)c2ccccc2n1C,12.8%
19,CC(C)(C)NC(=O)CN(C(=O)c1csnn1)c1ccccc1-c1ccccc1,1.93%
20,c1ccc(-c2nc(NCc3ccco3)c3ccccc3n2)cc1,8.16%
21,CC(C)CC[n+]1ccn(C2=C([O-])c3ccccc3C(=O)/C2=N\S(=O)(=O)c2ccccc2)c1,100% (active)
22,O=C(NCc1ccco1)C1CCCN(S(=O)(=O)c2cccc3nonc23)C1 (stereo unspecified),19.7% (active)

row,SMILES,inhibition
1,N#C/C(=C1\CCCN1)c1nc(-c2ccccc2)cs1,10.3%
2,COc1ccc(S(=O)(=O)NC(C)c2ccccc2)cc1C(=O)N1CCCCC1 (stereo unspecified),-4.56%
3,O=C(Oc1ccccc1C(=S)N1CCCCC1)c1cc([N+](=O)[O-])cc([N+](=O)[O-])c1,56.2% (active)
4,COc1ccc(CCNC(=O)/C(C#N)=C2\N=C(NC(=O)c3cccs3)c3ccccc32)cc1,24% (active)
5,N#CC(=C1SC=CS1)c1nc(-c2ccccc2)cs1,14.8%
6,COc1ccc(CCn2c(NCCCN3CCOCC3)nc3c2c(=O)[nH]c(=O)n3C)cc1,-0.46%
7,COc1cc2ccccc2cc1C(=O)Nc1ccc(N2CCOCC2)cc1,16.2%
8,COc1ccc2sc(-c3ccc(N(C)C)cc3)c(C#CCO)c2c1,14.2%
9,Cc1cc(C(=O)NC2CCCc3c2cnn3-c2cccc(C)c2C)c(C)o1 (stereo unspecified),9.36%
10,CCn1c(=N)c(C(=O)NCCCOC)cc2c(=O)n3cccc(C)c3nc21,83.9% (active)
11,CC(=O)Nc1ccc(Nc2c([N+](=O)[O-])cc(S(C)(=O)=O)cc2[N+](=O)[O-])cc1,71% (active)
12,COc1ccc(N(C)C(=O)CCS(=O)(=O)c2cccc3nsnc23)cc1,56% (active)
13,N#Cc1nc(-c2cccc3ccccc23)oc1N,-17.8%
14,O=C(Nc1cccc2cccnc12)c1cccc(N2C(=O)CCC2=O)c1,8.23%
15,NS(=O)(=O)c1ccc(CCNC(=O)c2ccc([N+](=O)[O-])cc2[N+](=O)[O-])cc1,76.4% (active)
16,O=C(N/N=C/c1c(Cl)[nH]c2ccccc12)c1sc2ccccc2c1Cl,16%
17,COc1cc(C(=S)N2CCOCC2)cc(OC)c1OC(=O)c1ccc([N+](=O)[O-])cc1[N+](=O)[O-],8.29%
18,CCOc1ccc(NC(=O)CCS(=O)(=O)c2cccc3nsnc23)cc1,35.3% (active)
19,COC(=O)N/N=C/c1c[n+]([O-])c2ccccc2[n+]1[O-],97.3% (active)
20,COc1ccc2oc(=O)c(C(=O)NCc3ccccn3)cc2c1,47.5% (active)
21,Cc1cccc(NS(=O)(=O)c2cccc(C(=O)NNC(=O)c3ccccc3O)c2)c1,4.72%
22,COCCNC(=O)Nc1ccc2nc(-c3ccco3)c(-c3ccco3)nc2c1,48.3% (active)

row,SMILES,inhibition
1,O=C(Nc1nnc(C2=COCCO2)o1)c1ccc([N+](=O)[O-])s1,52.2% (active)
2,CC(=O)c1cccc(NC(=O)C2CCCN2S(=O)(=O)c2cccc3nsnc23)c1 (stereo unspecified),33% (active)
3,COc1ccccc1N1CC(C(=O)Nc2ccc(S(=O)(=O)N3CCOCC3)cc2)CC1=O (stereo unspecified),8.11%
4,COC(=O)c1sccc1NC(=O)CSc1ccccc1NS(=O)(=O)c1cc(Cl)ccc1Cl,12.9%
5,C=CCn1c(SCC(=O)Nc2nc3ccccc3s2)nnc1-c1ccccc1O,-0.28%
6,Cc1cc(-c2ccc(C)c(S(=O)(=O)NC(C)Cc3ccco3)c2)on1 (stereo unspecified),-2.9%
7,O=C(Cc1ccccc1)N1CCN(S(=O)(=O)c2ccc([N+](=O)[O-])cc2)CC1,28.9% (active)
8,O=C(/C=C/c1ccco1)Nc1cccc(-c2nc3ccccc3[nH]2)c1,20.4% (active)
9,O=C(Nc1ccc2sc3ccccc3c(=O)c2c1)c1ccccc1Cl,-3.67%
10,CCOc1ccc(CCNC(=O)C(CC)n2nc(C)n3c(cc4sccc43)c2=O)cc1OCC (stereo unspecified),7.91%
11,Cc1cc(C)cc(NC(=O)C2CCCN2S(=O)(=O)c2cccc3cccnc23)c1 (stereo unspecified),-5.63%
12,C[n+]1ccccc1C1CCCC/C1=N\Nc1ccc([N+](=O)[O-])cc1[N+](=O)[O-] (stereo unspecified),9.46%
13,O=C(CN1C(=O)c2cccc3cccc(c23)C1=O)N1CCCCC1,50% (active)
14,Cc1cccn2c(=O)c3cc(C#N)c(=NC(=O)c4cccnc4)n(CC4CCCO4)c3nc12 (stereo unspecified),46.1% (active)
15,Nc1ccc2nc3c(=O)[nH]c(=S)[nH]c3nc2c1,77% (active)
16,Nc1nc(-c2sc3nc4c(cc3c2N)CCCC4)nc(N2CCOCC2)n1,16.2%
17,CSCCC(NC(=O)c1cc([N+](=O)[O-])cc([N+](=O)[O-])c1)c1nc2ccccc2[nH]1 (stereo unspecified),24.7% (active)
18,COc1cccc(/C=N/NC(=O)c2[nH]nc3c2CCc2ccccc2-3)c1O,-15.5%
19,COc1cccc(C(=O)NC(=O)Nc2nc(C)cc(C(F)(F)F)n2)c1,0.24%
20,CCn1c(O)c(N=NC2=NC(=O)CS2)c2cc(C)ccc21,21.8% (active)
